Experimental data reported in the supplement of paper PMC10849652.
Of roughly 7,900 targets only a part is listed; those with a hit were picked by preference. About 0.6% of all pairs of compound and target were hits. Values without a mark were called inactive.

Compound: CC1=CC=C(C=C1)SC2=C3C=C(SC3=CN=C2)C(=O)N
Assay: log2 fold change, soluble protein after heating vs DMSO (PISA); higher = thermal stabilisation; K562 cells, 10 uM, 30 min; active = over 0.2 and 3.5 SD of the protein, either way, in both replicates (recomputed)
Method in brief: (§1)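 Soluble protein was defined as the supernatant after 21,000xg for 90 min. It came from K562 cells at 2×10^6 cells/mL given 10 μM compound for 30 min, heated in aliquots for 3 min across 48°C-58°C, pooled, and extracted in PBS with 0.5% NP-40 at 4°C, and was quantified by TMTpro 16plex LC-MS/MS with equalised channel sums. Thermal stability against control samples, from duplicates, is reported as log2 fold change.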

Chain of UniProt Q2TAC2 (Q2TAC2 whole entry, looked up): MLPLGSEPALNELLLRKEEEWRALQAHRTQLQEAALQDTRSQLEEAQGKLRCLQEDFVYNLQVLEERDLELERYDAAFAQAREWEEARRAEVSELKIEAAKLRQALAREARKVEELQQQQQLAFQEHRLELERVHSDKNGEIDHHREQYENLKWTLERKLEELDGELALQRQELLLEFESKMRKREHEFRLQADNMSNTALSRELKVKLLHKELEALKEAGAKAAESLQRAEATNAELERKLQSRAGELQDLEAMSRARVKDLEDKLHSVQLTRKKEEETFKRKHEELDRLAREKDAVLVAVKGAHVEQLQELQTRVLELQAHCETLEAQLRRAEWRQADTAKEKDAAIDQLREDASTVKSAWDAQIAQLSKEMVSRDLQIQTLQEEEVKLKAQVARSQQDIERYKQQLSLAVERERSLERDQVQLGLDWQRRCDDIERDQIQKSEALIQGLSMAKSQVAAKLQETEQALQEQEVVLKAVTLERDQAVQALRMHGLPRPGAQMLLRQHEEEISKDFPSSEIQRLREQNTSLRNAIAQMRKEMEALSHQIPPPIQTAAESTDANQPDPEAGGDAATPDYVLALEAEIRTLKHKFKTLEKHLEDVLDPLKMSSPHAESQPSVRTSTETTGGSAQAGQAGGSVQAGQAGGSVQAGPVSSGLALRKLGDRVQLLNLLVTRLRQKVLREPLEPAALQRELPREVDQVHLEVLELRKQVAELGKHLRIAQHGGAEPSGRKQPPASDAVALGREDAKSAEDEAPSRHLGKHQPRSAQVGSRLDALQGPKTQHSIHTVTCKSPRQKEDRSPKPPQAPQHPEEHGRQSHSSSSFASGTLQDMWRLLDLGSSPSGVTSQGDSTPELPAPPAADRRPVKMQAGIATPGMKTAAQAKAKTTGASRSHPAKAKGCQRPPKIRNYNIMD
Chain of UniProt Q14839 (Q14839 whole entry, looked up): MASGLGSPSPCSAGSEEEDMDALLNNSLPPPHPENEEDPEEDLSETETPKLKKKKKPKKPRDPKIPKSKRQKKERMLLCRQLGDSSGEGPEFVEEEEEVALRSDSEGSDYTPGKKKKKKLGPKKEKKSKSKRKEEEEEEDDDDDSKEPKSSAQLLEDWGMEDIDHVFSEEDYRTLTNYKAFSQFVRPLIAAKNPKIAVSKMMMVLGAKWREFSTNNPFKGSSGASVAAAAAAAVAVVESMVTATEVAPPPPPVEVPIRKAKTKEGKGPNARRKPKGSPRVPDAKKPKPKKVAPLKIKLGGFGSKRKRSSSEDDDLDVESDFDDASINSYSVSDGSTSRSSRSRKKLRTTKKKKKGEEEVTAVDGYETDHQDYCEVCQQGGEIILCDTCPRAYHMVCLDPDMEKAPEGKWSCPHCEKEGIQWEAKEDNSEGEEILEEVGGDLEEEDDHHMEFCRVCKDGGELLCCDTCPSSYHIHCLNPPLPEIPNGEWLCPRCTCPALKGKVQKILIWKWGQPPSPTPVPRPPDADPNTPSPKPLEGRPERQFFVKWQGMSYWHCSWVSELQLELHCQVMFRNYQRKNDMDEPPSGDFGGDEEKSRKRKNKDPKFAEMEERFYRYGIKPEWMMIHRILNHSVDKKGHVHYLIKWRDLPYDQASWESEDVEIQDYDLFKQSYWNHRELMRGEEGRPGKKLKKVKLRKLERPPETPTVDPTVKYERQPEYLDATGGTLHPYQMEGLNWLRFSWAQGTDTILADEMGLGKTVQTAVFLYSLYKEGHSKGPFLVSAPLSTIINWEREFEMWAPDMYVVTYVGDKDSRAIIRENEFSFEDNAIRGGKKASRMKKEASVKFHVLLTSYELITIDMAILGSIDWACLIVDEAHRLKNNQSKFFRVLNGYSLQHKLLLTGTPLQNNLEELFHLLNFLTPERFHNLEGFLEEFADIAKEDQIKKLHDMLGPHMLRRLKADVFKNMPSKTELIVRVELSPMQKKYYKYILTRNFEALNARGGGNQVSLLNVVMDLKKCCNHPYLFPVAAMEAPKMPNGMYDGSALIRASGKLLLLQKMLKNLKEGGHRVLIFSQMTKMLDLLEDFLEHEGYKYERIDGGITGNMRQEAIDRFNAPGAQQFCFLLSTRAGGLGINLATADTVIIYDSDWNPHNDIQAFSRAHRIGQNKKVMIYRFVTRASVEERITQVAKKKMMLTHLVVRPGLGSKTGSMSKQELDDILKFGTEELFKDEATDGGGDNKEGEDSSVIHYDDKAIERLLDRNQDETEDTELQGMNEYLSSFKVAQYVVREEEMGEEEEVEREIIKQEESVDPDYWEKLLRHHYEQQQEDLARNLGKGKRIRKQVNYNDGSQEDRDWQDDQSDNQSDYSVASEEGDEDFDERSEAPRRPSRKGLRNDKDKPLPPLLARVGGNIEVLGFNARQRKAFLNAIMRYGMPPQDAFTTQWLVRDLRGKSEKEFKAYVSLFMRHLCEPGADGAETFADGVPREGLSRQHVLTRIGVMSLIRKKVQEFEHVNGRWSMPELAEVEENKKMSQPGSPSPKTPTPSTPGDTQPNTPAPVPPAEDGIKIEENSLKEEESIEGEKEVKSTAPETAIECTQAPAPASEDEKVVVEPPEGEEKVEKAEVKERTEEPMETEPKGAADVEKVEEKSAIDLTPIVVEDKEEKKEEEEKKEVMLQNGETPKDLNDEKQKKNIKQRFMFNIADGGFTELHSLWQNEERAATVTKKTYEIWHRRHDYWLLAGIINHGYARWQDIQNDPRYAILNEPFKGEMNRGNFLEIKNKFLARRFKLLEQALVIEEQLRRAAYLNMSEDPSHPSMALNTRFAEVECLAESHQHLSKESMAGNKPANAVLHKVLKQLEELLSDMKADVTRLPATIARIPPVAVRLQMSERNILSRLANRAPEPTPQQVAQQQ
Chain of UniProt Q8IUI8 (Q8IUI8 whole entry, looked up): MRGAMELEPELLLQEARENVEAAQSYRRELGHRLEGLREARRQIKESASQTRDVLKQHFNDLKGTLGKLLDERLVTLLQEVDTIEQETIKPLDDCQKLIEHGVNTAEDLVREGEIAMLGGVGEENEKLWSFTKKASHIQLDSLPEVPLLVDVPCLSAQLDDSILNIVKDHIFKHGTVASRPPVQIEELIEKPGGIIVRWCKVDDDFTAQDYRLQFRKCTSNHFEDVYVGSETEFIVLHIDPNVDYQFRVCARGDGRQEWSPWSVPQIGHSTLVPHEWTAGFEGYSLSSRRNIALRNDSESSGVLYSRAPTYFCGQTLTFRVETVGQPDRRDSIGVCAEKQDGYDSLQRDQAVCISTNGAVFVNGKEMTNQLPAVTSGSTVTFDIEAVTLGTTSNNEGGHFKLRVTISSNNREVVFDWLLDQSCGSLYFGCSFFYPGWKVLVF
Chain of UniProt Q00534 (Q00534 whole entry, looked up): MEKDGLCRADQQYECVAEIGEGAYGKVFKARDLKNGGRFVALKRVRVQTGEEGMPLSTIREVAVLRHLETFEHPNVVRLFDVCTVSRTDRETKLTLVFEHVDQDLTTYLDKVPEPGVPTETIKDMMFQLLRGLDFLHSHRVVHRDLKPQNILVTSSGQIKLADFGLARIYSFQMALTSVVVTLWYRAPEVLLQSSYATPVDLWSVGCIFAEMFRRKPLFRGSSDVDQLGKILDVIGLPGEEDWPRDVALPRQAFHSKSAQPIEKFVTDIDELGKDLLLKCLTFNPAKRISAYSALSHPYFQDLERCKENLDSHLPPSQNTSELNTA
Chain of UniProt P00915 (P00915 whole entry, looked up): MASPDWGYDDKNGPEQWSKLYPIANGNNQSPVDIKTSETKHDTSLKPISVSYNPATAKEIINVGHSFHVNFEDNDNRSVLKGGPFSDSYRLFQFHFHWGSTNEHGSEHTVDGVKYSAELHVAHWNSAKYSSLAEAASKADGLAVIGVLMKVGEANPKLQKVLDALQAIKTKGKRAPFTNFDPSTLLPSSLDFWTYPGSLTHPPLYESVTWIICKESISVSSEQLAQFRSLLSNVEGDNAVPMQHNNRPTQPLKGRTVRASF
Chain of UniProt Q86X83 (Q86X83 whole entry, looked up): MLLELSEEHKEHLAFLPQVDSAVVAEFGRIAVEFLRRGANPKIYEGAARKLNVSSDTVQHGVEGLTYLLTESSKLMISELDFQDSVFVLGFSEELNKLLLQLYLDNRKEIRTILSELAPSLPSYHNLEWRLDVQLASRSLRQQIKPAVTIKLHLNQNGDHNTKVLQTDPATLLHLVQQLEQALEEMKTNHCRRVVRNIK
Chain of UniProt P35219 (P35219 whole entry, looked up): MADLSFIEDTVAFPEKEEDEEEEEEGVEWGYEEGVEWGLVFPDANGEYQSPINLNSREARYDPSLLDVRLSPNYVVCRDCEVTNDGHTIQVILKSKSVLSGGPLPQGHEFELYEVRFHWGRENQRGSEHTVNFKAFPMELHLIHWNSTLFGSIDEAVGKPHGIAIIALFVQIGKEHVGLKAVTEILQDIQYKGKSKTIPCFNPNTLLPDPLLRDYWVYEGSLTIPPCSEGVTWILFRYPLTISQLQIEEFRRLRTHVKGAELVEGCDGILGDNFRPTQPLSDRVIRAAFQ
Chain of UniProt Q9NPF2 (Q9NPF2 whole entry, looked up): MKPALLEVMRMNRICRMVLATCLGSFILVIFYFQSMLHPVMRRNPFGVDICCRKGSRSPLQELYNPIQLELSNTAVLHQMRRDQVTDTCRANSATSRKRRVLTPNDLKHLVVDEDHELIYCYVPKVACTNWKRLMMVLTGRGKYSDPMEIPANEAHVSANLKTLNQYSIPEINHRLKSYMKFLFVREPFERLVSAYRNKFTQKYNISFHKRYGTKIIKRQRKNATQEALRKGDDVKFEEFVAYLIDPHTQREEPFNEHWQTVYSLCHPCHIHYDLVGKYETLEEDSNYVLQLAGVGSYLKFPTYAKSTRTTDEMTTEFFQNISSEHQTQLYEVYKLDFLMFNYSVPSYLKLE
Chain of UniProt P51946 (P51946 whole entry, looked up): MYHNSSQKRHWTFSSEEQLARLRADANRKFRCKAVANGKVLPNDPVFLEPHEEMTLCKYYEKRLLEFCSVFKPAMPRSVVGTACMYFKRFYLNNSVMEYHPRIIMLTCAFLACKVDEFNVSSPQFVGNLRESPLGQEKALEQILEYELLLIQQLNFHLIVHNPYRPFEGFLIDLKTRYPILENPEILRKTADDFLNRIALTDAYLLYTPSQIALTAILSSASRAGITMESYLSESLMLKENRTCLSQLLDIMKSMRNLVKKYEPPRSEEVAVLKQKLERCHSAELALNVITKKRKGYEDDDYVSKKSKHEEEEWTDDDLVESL

Target | log2 fold change
COMMD2 (UniProt Q86X83) | 0.007
CDK6 (UniProt Q00534) | 0.044
CA8 (UniProt P35219) | 0.041
CA1 (UniProt P00915) | 0.03
CLSPN (UniProt Q9HAW4) | -0.025
CCNH (UniProt P51946) | -0.015
CLPP (UniProt Q16740) | -0.003
CHD4 isoform 2 (UniProt Q14839) | 0.062
CAMSAP1 isoform 3 (UniProt Q5T5Y3) | -0.02
CCDC57 (UniProt Q2TAC2) | 0.032
CHST11 (UniProt Q9NPF2) | 0.189
CRLF3 (UniProt Q8IUI8) | 0.03
CAD (UniProt P27708) | 0.027

Compound: CC1=NC(=CC=C1)C2=C(N=C(N2)C(C)(C)C)C3=CC4=NC=CN=C4C=C3
Assay: as above
Method in brief: as §1

Target | log2 fold change
CLCN7 (UniProt P51798) | 0.006
CCZ1 (UniProt P86791) | 0.035
C1D (UniProt Q13901) | -0.045
CNOT7 (UniProt Q9UIV1) | 0.014
CDC42BPA isoform 6 (UniProt Q5VT25) | -0.015
COMMD1 (UniProt Q8N668) | 0.056
CETN3 (UniProt O15182) | -0.102
C4orf33 (UniProt Q8N1A6) | -0.049
CDK9 isoform 2 (UniProt P50750) | -0.084
CDC25B isoform 4 (UniProt P30305) | -0.004
CHEK1 (UniProt O14757) | 0.037
CD53 (UniProt P19397) | -0.095
CRTC2 (UniProt Q53ET0) | 0.017
CDK4 (UniProt P11802) | -0.005
CNOT1 (UniProt A5YKK6) | 0.014
CPSF1 (UniProt Q10570) | -0.083
CLUH, A0A494C0R8 | 0.124
CEPT1 (UniProt Q9Y6K0) | 0.069

Target | log2 fold change
CELF2 isoform 3 (UniProt O95319) | -0.006
CDC42SE1 (UniProt Q9NRR8) | -0.09
CASP3 (UniProt P42574) | 0.065
CDK12 (UniProt Q9NYV4) | -0.077
COQ9 (UniProt O75208) | 0.064
COMMD2 (UniProt Q86X83) | 0.035
CDK6 (UniProt Q00534) | 0
CA8 (UniProt P35219) | 0.006
CA1 (UniProt P00915) | 0.014
CLSPN (UniProt Q9HAW4) | -0.035
CCNH (UniProt P51946) | -0.056
CLPP (UniProt Q16740) | 0.007
CHD4 isoform 2 (UniProt Q14839) | -0.014
CAMSAP1 isoform 3 (UniProt Q5T5Y3) | -0.101
CCDC57 (UniProt Q2TAC2) | -0.01
CHST11 (UniProt Q9NPF2) | 0.047
CRLF3 (UniProt Q8IUI8) | -0.071
CAD (UniProt P27708) | 0.012
